The source of these data is ChEMBL document CHEMBL3988442, “University of Dundee, Small-Polar-MMV Screening Library” (2021).

Set-up in all cases: scale not given: direction of the effect not stated beside the values
In test [1] the target is Protein translocase subunit SecA (Escherichia coli (strain K12)) (UniProt P10408). The test is described as follows: Assay to Identify E. coli SecA ATPase Inhibitors. The class given is functional. The following applies: 30 µM.
Test [2] has as its target T1, Ubiquitin-activating enzyme e1, putative (Leishmania donovani (strain BPK282A1)) (UniProt E9BSI1).
T1 sequence (whole entry): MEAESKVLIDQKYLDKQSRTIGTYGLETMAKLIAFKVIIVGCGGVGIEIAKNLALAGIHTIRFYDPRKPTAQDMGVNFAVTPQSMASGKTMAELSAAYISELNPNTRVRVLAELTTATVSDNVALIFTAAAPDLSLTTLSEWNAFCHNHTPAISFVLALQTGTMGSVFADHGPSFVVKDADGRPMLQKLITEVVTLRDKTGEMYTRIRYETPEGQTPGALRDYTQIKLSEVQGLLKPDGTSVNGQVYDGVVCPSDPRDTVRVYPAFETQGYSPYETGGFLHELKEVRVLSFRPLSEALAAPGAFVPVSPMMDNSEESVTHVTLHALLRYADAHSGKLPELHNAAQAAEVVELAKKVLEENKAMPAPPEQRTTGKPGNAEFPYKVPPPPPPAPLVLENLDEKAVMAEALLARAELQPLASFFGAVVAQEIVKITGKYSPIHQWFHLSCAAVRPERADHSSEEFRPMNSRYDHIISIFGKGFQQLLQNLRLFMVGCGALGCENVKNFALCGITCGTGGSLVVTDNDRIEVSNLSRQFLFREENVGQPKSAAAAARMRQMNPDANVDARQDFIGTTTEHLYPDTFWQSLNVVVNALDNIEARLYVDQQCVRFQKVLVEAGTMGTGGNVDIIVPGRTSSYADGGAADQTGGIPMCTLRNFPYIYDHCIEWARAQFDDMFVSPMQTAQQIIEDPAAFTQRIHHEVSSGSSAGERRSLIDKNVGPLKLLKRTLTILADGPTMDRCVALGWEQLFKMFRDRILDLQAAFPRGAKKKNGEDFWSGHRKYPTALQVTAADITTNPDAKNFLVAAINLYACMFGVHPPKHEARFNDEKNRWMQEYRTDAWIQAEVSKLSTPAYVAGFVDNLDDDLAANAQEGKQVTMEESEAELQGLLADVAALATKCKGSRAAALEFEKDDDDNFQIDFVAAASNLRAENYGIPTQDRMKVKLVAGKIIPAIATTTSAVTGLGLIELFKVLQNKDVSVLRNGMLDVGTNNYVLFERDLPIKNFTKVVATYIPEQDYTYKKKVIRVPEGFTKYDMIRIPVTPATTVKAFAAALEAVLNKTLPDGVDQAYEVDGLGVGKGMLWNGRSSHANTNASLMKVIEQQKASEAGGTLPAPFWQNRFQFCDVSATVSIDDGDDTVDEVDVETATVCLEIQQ
The test is described as follows: Leishmania donovani Ubiquitin Activating Enzyme (LdE1). It is filed as functional. Particulars: 30 µM.

Test [3] concerns the target AMP-activated protein kinase, AMPK (Homo sapiens) (UniProt P54646+O43741+P54619+Q9UGJ0+Q9Y478+Q13131+Q9UGI9). Nature of the test: AMP-dependent Kinase enzyme assay. An in vitro enzyme assay that detects ADP turnover that is directly proportional to AMPK activity. This uses naive AMPK that is activated during the assay with MK-8722. It is filed as functional. The following applies: 30 µM.

The target of test [4] is Sialic acid-binding Ig-like lectin 9 (Homo sapiens) (UniProt Q9Y336). Nature of the test: Hs-Siglec9 ALPHAscreen SOP 20170721. The following applies: 10 µM. Background: In Alpha technology, singlet oxygen from a donor bead excites a nearby acceptor bead.
A further test deals with Trypanosoma cruzi. Nature of the test: Trypanosoma cruzi phosphomannomutase and mannose-1-phosphate guanylyltransferase assay. It is filed as functional. Particulars: 10 µM.
Test [5] has as its target T2, Arginase-2, mitochondrial (Homo sapiens) (UniProt P78540).
T2 sequence (whole entry): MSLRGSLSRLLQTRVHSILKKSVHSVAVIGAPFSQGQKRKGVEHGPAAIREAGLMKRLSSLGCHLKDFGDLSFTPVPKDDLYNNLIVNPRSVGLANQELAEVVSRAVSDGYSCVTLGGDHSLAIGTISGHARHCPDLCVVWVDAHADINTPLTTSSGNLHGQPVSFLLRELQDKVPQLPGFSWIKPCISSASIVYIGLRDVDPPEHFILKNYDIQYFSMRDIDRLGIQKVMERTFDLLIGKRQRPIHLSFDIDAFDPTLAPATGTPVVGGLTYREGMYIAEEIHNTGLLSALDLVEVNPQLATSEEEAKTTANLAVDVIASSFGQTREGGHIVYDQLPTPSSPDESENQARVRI
The test is described as follows: in vitro enzyme assay to detect the production of urea directly proportional to the activity of Arginase II. Also: in the data most compounds retested in dose-response had high values. Particulars: 33.3 µM. It is filed as functional.

Test [6] deals with T3, Proteasome subunit beta (Trypanosoma cruzi) (UniProt O96673).
T3 sequence (whole entry): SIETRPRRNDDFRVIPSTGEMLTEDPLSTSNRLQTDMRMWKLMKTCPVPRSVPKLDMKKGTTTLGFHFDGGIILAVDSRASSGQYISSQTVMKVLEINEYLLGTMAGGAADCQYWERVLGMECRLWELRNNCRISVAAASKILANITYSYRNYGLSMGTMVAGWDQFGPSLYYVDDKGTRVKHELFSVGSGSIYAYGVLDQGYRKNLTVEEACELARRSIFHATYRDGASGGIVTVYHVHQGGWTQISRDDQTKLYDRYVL
Nature of the test: Trypanosoma cruzi proteasome chymotrypsin-like activity (TcProtChymo) assay. Also: in the data most compounds retested in dose-response had high values. The class given is functional. Particulars: 9.37 µM.

A further test is filed under the species Homo sapiens. Nature of the test: To identify inhibition of the IFN signalling (Jak-Stat) pathway via expression of an eGFP reporter gene under the control of an IFN-stimulated response element (ISRE) containing MxA promoter. It is filed as functional. The following applies: 30 µM.
In test [7] the target is T4, Tyrosyl-tRNA synthetase, putative (Trypanosoma cruzi (strain CL Brener)) (UniProt Q4DSP6).
T4 sequence (whole entry): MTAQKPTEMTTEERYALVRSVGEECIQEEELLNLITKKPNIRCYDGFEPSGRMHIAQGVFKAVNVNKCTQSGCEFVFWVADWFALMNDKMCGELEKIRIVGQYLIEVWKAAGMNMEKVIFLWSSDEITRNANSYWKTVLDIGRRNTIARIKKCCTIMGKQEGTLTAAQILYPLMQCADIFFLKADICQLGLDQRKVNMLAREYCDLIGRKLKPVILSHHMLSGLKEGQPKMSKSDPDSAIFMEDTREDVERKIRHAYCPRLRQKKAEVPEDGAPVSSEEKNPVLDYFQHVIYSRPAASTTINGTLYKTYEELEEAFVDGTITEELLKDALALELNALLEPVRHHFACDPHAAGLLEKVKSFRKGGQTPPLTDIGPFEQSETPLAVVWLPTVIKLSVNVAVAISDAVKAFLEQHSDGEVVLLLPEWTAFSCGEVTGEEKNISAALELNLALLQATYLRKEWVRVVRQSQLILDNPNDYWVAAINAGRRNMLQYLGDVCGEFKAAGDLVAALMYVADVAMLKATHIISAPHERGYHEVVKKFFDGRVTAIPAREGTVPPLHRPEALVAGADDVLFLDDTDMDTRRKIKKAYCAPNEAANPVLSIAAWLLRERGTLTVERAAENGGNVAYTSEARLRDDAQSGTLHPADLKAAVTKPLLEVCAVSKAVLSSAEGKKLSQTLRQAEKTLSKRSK
Nature of the test: Trypanosoma cruzi tyrosyl tRNA synthetase (TcYRS) _High Tyrosine SOP. Also: in the data most compounds retested in dose-response had high values. Particulars: 30 µM. The class given is functional.

In test [8] the target is T4, Tyrosyl-tRNA synthetase, putative (Trypanosoma cruzi (strain CL Brener)). Nature of the test: Trypanosoma cruzi tyrosyl tRNA synthetase (TcYRS) SOP. It is filed as functional. Particulars: 30 µM.
For test [9], the target named is Chromo domain-containing protein 1 (Saccharomyces cerevisiae (strain ATCC 204508 / S288c) (Baker's yeast)) (UniProt P32657). Nature of the test: ScCHD-1 Enzyme Inhibition Assay. Also: in the data most compounds retested in dose-response had high values. It is filed as functional. The following applies: 30 µM.

For part of these data: Potency and affinity values are given separately.

Sequence of Protein translocase subunit SecA (Escherichia coli (strain K12)) (P10408 whole entry): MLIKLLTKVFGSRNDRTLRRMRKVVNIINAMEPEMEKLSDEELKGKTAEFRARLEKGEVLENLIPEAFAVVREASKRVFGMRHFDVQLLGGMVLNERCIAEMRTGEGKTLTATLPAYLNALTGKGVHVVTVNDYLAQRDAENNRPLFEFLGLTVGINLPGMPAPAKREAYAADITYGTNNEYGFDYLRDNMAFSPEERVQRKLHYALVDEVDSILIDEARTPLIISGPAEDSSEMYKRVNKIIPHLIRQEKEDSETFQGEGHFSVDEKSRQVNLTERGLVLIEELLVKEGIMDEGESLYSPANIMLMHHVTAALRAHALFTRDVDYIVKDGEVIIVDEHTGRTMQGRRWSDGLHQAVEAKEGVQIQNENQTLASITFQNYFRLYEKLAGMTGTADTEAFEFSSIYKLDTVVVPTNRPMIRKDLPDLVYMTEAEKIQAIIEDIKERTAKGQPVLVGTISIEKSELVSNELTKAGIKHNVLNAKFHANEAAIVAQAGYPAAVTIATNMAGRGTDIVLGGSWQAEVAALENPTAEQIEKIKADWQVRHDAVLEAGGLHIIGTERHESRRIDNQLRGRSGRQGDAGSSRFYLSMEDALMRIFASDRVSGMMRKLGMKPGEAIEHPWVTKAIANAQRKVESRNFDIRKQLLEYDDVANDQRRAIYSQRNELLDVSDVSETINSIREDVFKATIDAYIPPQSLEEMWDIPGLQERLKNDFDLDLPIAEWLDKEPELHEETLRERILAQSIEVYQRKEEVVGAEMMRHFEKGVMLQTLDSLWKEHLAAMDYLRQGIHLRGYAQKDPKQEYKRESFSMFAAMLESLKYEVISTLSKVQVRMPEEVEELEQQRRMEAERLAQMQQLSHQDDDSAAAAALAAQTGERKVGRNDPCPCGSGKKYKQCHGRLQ
Sequence of Sialic acid-binding Ig-like lectin 9 (Homo sapiens) (Q9Y336 whole entry): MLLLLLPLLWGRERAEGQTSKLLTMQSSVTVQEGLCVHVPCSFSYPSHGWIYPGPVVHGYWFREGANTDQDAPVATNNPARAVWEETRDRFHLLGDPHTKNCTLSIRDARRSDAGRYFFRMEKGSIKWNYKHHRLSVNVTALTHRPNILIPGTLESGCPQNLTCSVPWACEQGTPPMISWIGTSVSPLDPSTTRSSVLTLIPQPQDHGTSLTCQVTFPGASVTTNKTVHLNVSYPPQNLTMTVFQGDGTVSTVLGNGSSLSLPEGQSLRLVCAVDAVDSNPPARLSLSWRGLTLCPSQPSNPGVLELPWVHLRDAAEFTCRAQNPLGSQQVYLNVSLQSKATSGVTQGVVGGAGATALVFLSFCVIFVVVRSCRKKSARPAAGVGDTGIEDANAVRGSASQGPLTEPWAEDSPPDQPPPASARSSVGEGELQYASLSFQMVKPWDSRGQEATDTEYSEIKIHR
Sequence of Chromo domain-containing protein 1 (Saccharomyces cerevisiae (strain ATCC 204508 / S288c) (Baker's yeast)) (P32657 whole entry, the tested form may be a part): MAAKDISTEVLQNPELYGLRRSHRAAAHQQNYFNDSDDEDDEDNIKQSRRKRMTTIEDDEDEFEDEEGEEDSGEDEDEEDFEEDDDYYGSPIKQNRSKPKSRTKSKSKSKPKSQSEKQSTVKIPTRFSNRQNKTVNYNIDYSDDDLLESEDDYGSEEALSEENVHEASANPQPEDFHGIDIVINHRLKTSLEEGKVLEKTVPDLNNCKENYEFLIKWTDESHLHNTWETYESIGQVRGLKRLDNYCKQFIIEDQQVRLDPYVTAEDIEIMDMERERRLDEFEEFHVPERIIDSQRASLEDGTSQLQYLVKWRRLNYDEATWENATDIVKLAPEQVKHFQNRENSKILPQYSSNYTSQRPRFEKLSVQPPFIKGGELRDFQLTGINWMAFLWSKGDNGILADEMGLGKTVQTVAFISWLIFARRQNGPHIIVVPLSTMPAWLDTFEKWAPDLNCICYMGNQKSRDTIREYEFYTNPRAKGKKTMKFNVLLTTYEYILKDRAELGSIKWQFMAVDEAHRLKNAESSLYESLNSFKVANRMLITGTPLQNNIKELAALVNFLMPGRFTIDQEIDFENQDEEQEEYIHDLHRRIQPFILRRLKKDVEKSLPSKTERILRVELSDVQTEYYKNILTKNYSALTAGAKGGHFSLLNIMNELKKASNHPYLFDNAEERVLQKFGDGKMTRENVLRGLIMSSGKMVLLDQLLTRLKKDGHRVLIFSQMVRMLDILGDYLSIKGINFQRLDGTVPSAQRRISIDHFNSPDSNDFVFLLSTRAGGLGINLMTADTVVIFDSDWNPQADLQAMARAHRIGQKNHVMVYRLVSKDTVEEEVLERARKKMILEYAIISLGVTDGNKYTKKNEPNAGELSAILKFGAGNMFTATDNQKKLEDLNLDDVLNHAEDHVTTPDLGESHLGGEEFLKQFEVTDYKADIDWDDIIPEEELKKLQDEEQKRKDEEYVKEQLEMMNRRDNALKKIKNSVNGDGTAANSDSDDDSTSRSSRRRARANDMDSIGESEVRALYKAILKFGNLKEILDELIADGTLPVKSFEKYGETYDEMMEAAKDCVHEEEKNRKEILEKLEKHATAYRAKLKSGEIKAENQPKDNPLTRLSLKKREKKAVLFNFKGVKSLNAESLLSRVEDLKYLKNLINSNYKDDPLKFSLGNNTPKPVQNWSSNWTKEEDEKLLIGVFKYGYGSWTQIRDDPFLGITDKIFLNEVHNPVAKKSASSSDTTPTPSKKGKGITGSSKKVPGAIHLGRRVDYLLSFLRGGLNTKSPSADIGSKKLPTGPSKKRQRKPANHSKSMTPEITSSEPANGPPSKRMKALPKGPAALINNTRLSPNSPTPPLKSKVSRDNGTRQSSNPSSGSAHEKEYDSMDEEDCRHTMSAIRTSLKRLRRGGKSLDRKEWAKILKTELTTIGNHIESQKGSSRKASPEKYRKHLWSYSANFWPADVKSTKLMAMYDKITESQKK

Turning to `c1ccc(-c2nnc(CNCCn3cccn3)o2)cc1`, the Percent Effect in test [1] was -3.18%; in test [2], -10.1%; in [3], 1.44%; in [4], -1.76%; in the test on Trypanosoma cruzi, 1.79%; in test [5], 3.04%. Moreover, the Percent Effect was 1.72% in test [6]; -4.79% in the test listed under Homo sapiens; 6.4% in test [7]; 8.86% in test [8]; -8.2% in test [9].
Take `CS(=O)(=O)N1CCC2(CN(C(=O)c3cccnc3)C2)C1`: the Percent Effect was -2.76% in test [1]; 5.48% in [2]; -1.91% in test [3]; 3.06% in test [4]; -2.18% with Trypanosoma cruzi; -2.79% in test [5]. Further, the Percent Effect in test [6] is 14.3%; in the test filed under Homo sapiens, 23.4%; in [7], 4.17%; in test [8] it was 6.17%; in test [9], -1.65%.
Turning to `Cc1nc(CN2CCCC2c2nc(C(C)C)no2)cs1` (centres undefined), the Percent Effect in [1] is -3.44%; in [2], 18.1%; in [3], -18.2%; in test [4], 15.3%; in the test on Trypanosoma cruzi it was 3.79%; in test [5], 5.3%. Moreover, the Percent Effect was 9.47% in [6]; -11.9% in the test listed under Homo sapiens; 5.26% in test [7]; 12.8% in [8]; -5.13% in test [9].
With `CCc1cnc2c(c1Nc1ccncc1)c(=O)n(C)c(=O)n2C`, the Percent Effect is 0.799% in test [1]; 18.2% in [2]; 5.71% in test [3]; -13.1% in test [4]; 2.27% in the test on Trypanosoma cruzi; 1.94% in test [5]. Also, the Percent Effect in [6] was 14.6%; in the test listed under Homo sapiens it was 35.5%; in test [7], 7.41%; in test [8], 14.1%; in test [9], -10.9%.
As for `CS(=O)(=O)CCN1CCC2(CCCN(C3CCOCC3)C2=O)C1` (centres undefined), the Percent Effect in [1] was -4.3%; in test [2], 2.74%; in test [3], -4.09%; in test [4], 8.46%; with Trypanosoma cruzi, 2.98%; in test [5], -2%. The Percent Effect in test [6] is 3.85%; in the test listed under Homo sapiens, 13.4%; in [7] it was 2.08%; in [8], 11.1%; in test [9], -0.555%.
With `O=C(NCc1cnc2n1CCN(CC1CC1)CC2)C1CCC1`, the Percent Effect in [1] was -2.75%; in test [2], 13.5%; in [3], -7.3%; in test [4] it was 21.4%; with Trypanosoma cruzi, 4.79%; in [5], 18.1%. The Percent Effect in [6] was 7.47%; in the test listed under Homo sapiens, -8.45%; in test [7] it was 6.45%; in [8] it was 16.1%; in [9] it was -4.7%.
Regarding `CCCOc1ccc(CNC2CCCc3c2cnn3CC)cc1OC` (centres undefined), the Percent Effect in [1] was -6.15%; in [2], 15.2%; in test [3], -7.05%; in test [4] it was 11%; with Trypanosoma cruzi, 6.33%; in test [5], -3.04%. Also, the Percent Effect was 5.98% in [6]; 2.78% in the test filed under Homo sapiens; 9.36% in [7]; 21.5% in test [8]; -12.2% in test [9].
With `COC(=O)c1cccc(NS(=O)(=O)c2cnc(NC(C)=O)s2)c1`, the Percent Effect is 1.56% in test [1]; 6.67% in [2]; -2.6% in test [3]; 1.81% in test [4]; -6.09% in the test on Trypanosoma cruzi; -8.63% in test [5]. Further, the Percent Effect in test [6] was 17.4%; in the test filed under Homo sapiens it was -6.95%; in test [7] it was 3.17%; in [8] it was 0%; in [9], -6.88%.
For the molecule `CCOc1cccc(CNC(=O)NCC(O)c2cccc(F)c2)c1` (centres undefined), the Percent Effect in [1] is -5.26%; in test [2] it was 16.2%; in test [3], -2%; in test [4], 22.6%; in the test on Trypanosoma cruzi, 5.75%; in [5] it was -6.01%. The Percent Effect in test [6] is -1.44%; in the test listed under Homo sapiens it was 29.2%; in test [7], 7.39%; in test [8], 23.5%; in test [9], -11.2%.
